Compound activity as filed in PubChem BioAssay.
An excerpt weighted towards active compounds, which were near 1.6% of everything screened.
PERK inh: block of dimerizer-induced PERK translation repression, primary screen, PERK inhibitor project, CHO PERK-DD cells, SEAP luminescence, HTS; Eukaryotic translation initiation factor 2-alpha kinase 3 (Homo sapiens), Q9NZJ5; CHO PERK-DD fusion, SEAP luminescence translation reporter; inhibition, % at 5.6 µM; 220,000 compounds, 0.17% hits; AID 1416, 2008;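 active means inhibition above the mean inhibition of all tested compounds plus 3 SD, set separately per screening campaign, cut at about 2.9% in these data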;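 further: PERK kinase domain activated by AP20187 dimerizer at 100 nM; 0% = DMSO with dimerizer and 100% = rapamycin at 8.4 µM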
Target sequence (Q9NZJ5 whole entry, looked up, the tested form may be a part): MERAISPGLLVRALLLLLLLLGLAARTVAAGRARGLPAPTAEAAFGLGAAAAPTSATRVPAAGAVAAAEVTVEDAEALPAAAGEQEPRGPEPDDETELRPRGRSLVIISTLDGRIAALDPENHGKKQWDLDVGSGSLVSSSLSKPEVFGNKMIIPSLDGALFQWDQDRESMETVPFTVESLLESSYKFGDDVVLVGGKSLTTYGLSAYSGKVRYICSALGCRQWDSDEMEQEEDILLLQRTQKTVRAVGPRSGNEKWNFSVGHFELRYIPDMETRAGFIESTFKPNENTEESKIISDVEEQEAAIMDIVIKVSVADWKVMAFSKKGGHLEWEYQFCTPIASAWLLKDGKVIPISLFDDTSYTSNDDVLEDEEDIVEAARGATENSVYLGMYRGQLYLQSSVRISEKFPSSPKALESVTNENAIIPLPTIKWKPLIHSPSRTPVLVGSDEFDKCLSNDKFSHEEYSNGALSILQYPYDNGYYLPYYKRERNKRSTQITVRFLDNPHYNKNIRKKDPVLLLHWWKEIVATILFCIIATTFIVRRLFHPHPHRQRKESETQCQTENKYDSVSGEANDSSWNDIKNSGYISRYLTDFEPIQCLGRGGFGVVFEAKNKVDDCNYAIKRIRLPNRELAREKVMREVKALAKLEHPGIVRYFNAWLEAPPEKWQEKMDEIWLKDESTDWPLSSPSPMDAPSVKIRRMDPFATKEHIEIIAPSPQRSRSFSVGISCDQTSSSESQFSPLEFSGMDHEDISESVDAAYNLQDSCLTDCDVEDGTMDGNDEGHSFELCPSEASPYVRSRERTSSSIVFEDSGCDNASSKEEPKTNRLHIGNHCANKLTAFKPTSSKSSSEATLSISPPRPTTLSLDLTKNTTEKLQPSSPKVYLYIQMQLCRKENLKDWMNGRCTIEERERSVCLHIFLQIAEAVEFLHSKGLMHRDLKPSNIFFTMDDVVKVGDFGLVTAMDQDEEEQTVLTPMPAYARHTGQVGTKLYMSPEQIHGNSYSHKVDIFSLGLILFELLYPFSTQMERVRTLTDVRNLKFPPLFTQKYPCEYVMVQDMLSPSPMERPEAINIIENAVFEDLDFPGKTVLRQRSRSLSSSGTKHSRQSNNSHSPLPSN
eIF4E-4G inh: eIF4E–eIF4G protein interaction inhibitors, primary screen, biochemical, uHTS, TR-FRET, eIF4GI fragment | Eukaryotic translation initiation factor 4E (Mus musculus) + Eukaryotic translation … | AID 782, 2007 | inhibition, % at 21.7 µM | TR-FRET eIF4E-eIF4GI(517-606) binding, 2 h | 220,000 compounds, 0.37% hits;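 active means inhibition above about 30%, limit read from the data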;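 further: 0% = full FRET control wells and 100% = background wells lacking eIF4GI fragment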
PABP FP inh: PABP poly(A) RNA binding inhibitors, primary screen, biochemical, fluorescence polarization, uHTS. Polyadenylate-binding protein 1 (Homo sapiens), P11940. inhibition, % at 35 µM. 290,000 compounds, 1% hits;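 further: calls also rest on retests at 20 µM and on dose response follow-up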
eIF4H inh: human eIF4H binding inhibitors, primary screen, translation initiation inhibitor project, biochemical, uHTS, fluorescence polarization; AID 2012, 2009; inhibition, % at 35 µM; Eukaryotic translation initiation factor 4H (Homo sapiens), Q15056; 290,000 compounds, 0.94% hits; eIF4H fluorescence polarization binding assay;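 further: calls also rest on retests at 20 µM and on dose response follow-up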
PABP1 MLLE inh: inhibitors of PABP1 MLLE–PAM2 peptide binding, primary screen, biochemical, fluorescence polarization, FITC-PAM2, GST-MLLE | Polyadenylate-binding protein 1 (Homo sapiens), P11940 | inhibition, % at 20 µM | 360,000 compounds, 0.36% hits | AID 588489, 2011; in the data active means inhibition above about 35%, passing the limit was not always enough;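 further: plate controls were DMSO wells with GST-MLLE for no effect and wells lacking GST-MLLE protein for full effect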
* marks the source's active call; other numbers are inactive results; ? = inconclusive; / = not tested or not shown; + = active, no number; [ ] = dose if it differs, or a comment. Unless noted, how the calls were made is not given here.

SMILES	PERK inh	eIF4E-4G inh	PABP FP inh	eIF4H inh	PABP1 MLLE inh
CCC(C)C(=O)Nc1nnc(-c2cccs2)s1 (stereo unspecified)	-1.4	-6.2	-8.0	-2.8	34.3
Cc1ccc(S(=O)(=O)c2c(N)n(/N=C/c3ccco3)c3nc4ccccc4nc23)cc1	1.1	-4.1	93.9*	69.1*	-17.4
CCc1ccc(S(=O)(=O)Nc2cc(SCC(=O)O)c(O)c3ccccc23)cc1	0.2	5.2	15.5	6.9	37.0
COc1ccc(CCNC(=O)CSc2ccc(-c3ccncc3)nn2)cc1	1.4	1.6	54.9	1.1*	3.2
COc1cccc(NC(=O)Nc2ccncc2)c1	0.2	-2.5	-12.5	-2.8	6.4
Cc1n[nH]c(=O)n1-c1cccc(C(F)(F)F)c1	-0.3	-0.9	-7.8	-3.7	22.6
CC1=NNC(=O)C1CC(=O)N/N=C/C(C)=C/c1ccccc1 (stereo unspecified)	0.6	-1.9	+	72.7	-3.9
O=[n+]1c2c(n([O-])c3cc(F)c(F)cc31)CCCC2	-0.3	10.5	32.6	65.6*	16.4
O=C1NC(=S)S/C1=C\c1ccc(SCc2ccccc2)o1	0.3	18.9	3.2*	80.1*	-30.3
N#C/C(=C/c1ccc(N2CCCCC2)o1)c1cccc(F)c1	-2.0	-5.2	85.5*	87.4*	-104.6
O=C(COC(=O)c1ccc(NS(=O)(=O)c2cccs2)cc1)NCc1ccco1	1.2	19.6	63.5*	99.7*	-6.3
CCOC(=O)c1sc(NC(=O)C2CCCO2)c(C(=O)OC)c1C (stereo unspecified)	2.1	/	/	/	/
COc1ccc(N=C2SC(CC(=O)Nc3ccccc3)C(=O)N2CCN2CCOCC2)cc1 (stereo unspecified)	0.0	-7.3	71.6*	+	-4.0
CC(C)Oc1ccc(C(=O)NC2(C(F)(F)F)N=C3SCCN3C2=O)cc1 (stereo unspecified)	-0.1	-0.5	-8.2	-7.1	46.4*
CC(c1ccccc1)C1NC(C(=O)O)CS1 (stereo unspecified)	0.7	8.8	-2.7	-0.1	7.6
COc1ccc(C(=O)N2CCN(S(=O)(=O)c3ccc(C)cc3)CC2)cc1S(=O)(=O)N1CCOCC1	0.0	61.6*	3.0	-3.6	-2.1
Cc1cc(C)c(S(=O)(=O)/N=C2\C=C(Nc3ccc(C(=O)O)cc3)C(=O)c3ccccc32)c(C)c1	/	/	54.1*	60.4*	8.2
CC(=O)[C@@H]1[C@@H]2C(=O)N(Cc3ccccc3)C(=O)[C@@H]2C2c3ccccc3C=CN21 (stereo partly specified)	-0.9	-8.1	112.4*	95.9*	53.3
Cc1nn(CC(=O)Nc2ccccn2)c(=O)c2ccccc12	0.1	-5.9	-4.0	-7.0	3.4
CCn1c(SCC(=O)N/N=C/C=C\c2ccco2)nc2ccccc21	0.6	9.1	/	/	-15.7
CCOC(=O)C1=NOC(COc2ccccc2C=O)C1 (stereo unspecified)	0.6	2.1	67.1*	6.7*	16.9
COc1cc(/C=C/C(=O)N2C(=O)c3cccc(N)c3C2=O)cc(OC)c1OC	0.7	1.0	13.1	6.0	-18.1
CCn1nnnc1SCC(=O)Nc1cccc(NC(C)=O)c1	0.9	36.7*[fluorescence artefact?]	-0.8	-3.0	3.7
C=CCNc1ncnc2c1ncn2C1OC(CO)C(O)C1O (stereo unspecified)	3.0*	-3.9	-5.6	0.3	2.8
CCn1c(SCc2ccc(Cl)c(Cl)c2)nnc1C(C)NC(=O)c1ccc(OC)cc1 (stereo unspecified)	1.1	8.9	57.3*	+	-0.8
N#CC1=C(N)C(C#N)(C#N)C(c2cccnc2)C2CN(C(=O)OCc3ccccc3)CC=C12 (stereo unspecified)	-1.1	0.1	-0.3	65.8*	20.9
CC[n+]1ccc(C)c2cc(SC(F)(F)F)ccc21	0.3	6.3	8.5	-3.3	-6.1
COCCCN1C(=O)CC(C(=O)OC)=C1C	0.3	2.0	15.7	-4.9	0.8
CC1=NNC(=O)C1Oc1ccccc1 (stereo unspecified)	0.4	2.2	29.3	21.5	3.2
O=C(Nc1nc(-c2cccs2)cs1)c1ccco1	0.4	4.5	-12.6	0.5	13.8
